Experimental data: PubChem BioAssay (NCI)
About 83,000 compounds went through this panel and 20% of them were active in at least one assay; those are over-represented in the sample as a whole.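 Growth was measured after 48 h exposure to one concentration of compound in 96-well plates. Values under 10 count as active.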 A number with no mark means an inactive call. The source made the active and inactive calls.

What was measured:
Assay in all cases: NCI-60 one-dose screen, 48 h (100 = growth as untreated, 0 = no growth, -100 = all killed)
Conditions in all cases: 10 µM
T-47D breast = test system: T-47D breast
MDA-MB-435 melanoma = test system: MDA-MB-435 melanoma
SW-620 colon = test system: SW-620 colon
MCF7 breast = test system: MCF7 breast
HCT-116 colon = test system: HCT-116 colon
HCC-2998 colon = test system: HCC-2998 colon
KM12 colon = test system: KM12 colon
BT-549 breast = test system: BT-549 breast

Structure (SMILES) | growth (T-47D breast) | growth (MDA-MB-435 melanoma) | growth (SW-620 colon) | growth (MCF7 breast) | growth (HCT-116 colon) | growth (HCC-2998 colon) | growth (KM12 colon) | growth (BT-549 breast)
O=C1c2ccccc2C(=O)c2c1ccc(C(Br)Br)c2[N+](=O)[O-] | -36.2% (active) | 81.5% | -23.6% (active) | -40% (active) | -63.9% (active) | 82% | 49.9% | –
Cc1ccc(NC(=O)N2CCCCC2)cc1[N+](=O)[O-] | 121% | – | 73.3% | 92.9% | 94.7% | 103% | 111% | –
CN(C)CCC1(c2ccccc2)CCN(C)C1=O (configuration not stated) | – | 105% | 103% | 106% | 110% | 108% | 103% | 106%
COc1ccc(N(C)c2ncnc3occ(C)c23)cc1 | 67.1% | 7.12% (active) | 33.9% | 9.66% (active) | -11.9% (active) | 7.26% (active) | -33.2% (active) | –
CCN(CC)CCOc1ccc2c(c1O)C(=O)c1ccccc1C2=O | 97.2% | 94.5% | 67.9% | 82.1% | 44.9% | 96.7% | 98% | –
CCN(CC)CCOc1cccc2c1C(=O)c1cccc(OCCN(CC)CC)c1C2=O | 92.2% | 32.5% | 20.8% | 9.16% (active) | 7.44% (active) | 54.7% | 33.9% | –
Cc1ccc(C2NC(=S)N3C(c4ccc(C)cc4)NC(=S)N23)cc1 (configuration not stated) | 47.3% | -35% (active) | 29.2% | 10.5% | 1.28% (active) | 47% | 8.36% (active) | –
CC(=O)Nc1cc2c(cc1Cl)Cc1cc(Cl)ccc1-2 | – | 98.4% | 97.5% | 40.1% | 99.3% | 65.6% | 87.4% | 99.2%
COc1cc(/C=C2\CCCC3=C2NC(N)=NC3c2cc(OC)c(OC)c(OC)c2)cc(OC)c1OC (configuration not stated) | – | – | -22.3% (active) | 43% | -81.6% (active) | -35.2% (active) | -75.8% (active) | -38.7% (active)
CCCc1nc(C(C)(C)O)c(C(=O)O)n1Cc1ccc(-c2ccccc2-c2nn[nH]n2)cc1 | – | 106% | 98.6% | 98.9% | 106% | 110% | 120% | 103%
C[N+]1(CCCCC[N+]2(C)CCCC2)CCCC1 | – | 98.6% | 98.3% | 95.2% | 107% | 119% | 102% | 77.8%
NC1=NC(c2ccc(Cl)cc2)C2=C(N1)/C(=C/c1ccc(Cl)cc1)CCC2 (configuration not stated) | – | -0.458% (active) | 18.9% | 33.2% | -72.1% (active) | -31.1% (active) | 2.3% (active) | 79%
Cc1ccc(NCCN(C)CC(C)O)c2c(=O)c3ccccc3sc12 (configuration not stated) | – | 30% | 23.6% | 20% | 18.5% | 15.4% | 44.9% | 84.4%
Cc1cc(SCc2ccccc2)nc(N)n1 | – | 99.2% | 105% | 93.8% | 102% | 108% | 115% | 89.3%
CCOC(=O)c1cc(C(=O)c2ccc(OC)c(OC)c2)n2c1ccc1ccc3cccnc3c12 | – | -25.6% (active) | 12.8% | 21.8% | 27.2% | 65.7% | 28.8% | 33%
CN1CCN(CCC(=O)Nc2cccc(-n3cc(-c4ccncc4)c(-c4ccc(Cl)c(O)c4)n3)c2)CC1 | – | -37.9% (active) | 20.9% | 13.9% | 19.1% | 82.2% | 31.2% | 56.5%
CC1C(=NC(=O)c2cnccn2)C(C)C(c2ccc(Cl)cc2)NC1c1ccncc1 (configuration not stated) | – | 96.9% | 111% | 91.3% | 73.6% | 115% | 95.8% | 95.4%
COc1ccccc1N1CCCSC1=Nc1ccccc1 | – | 103% | 103% | 98.6% | 79.2% | 108% | 91.7% | –
CCCCc1oc2ccccc2c1C(=O)c1cc(I)c(OCCN(CC)CC)c(I)c1 | – | -56.2% (active) | -96.3% (active) | -67% (active) | -61.4% (active) | -88.5% (active) | -47.6% (active) | -50% (active)
COc1ccc2nc3cc(Cl)ccc3c(NCCCNCCO)c2c1 | – | -69.1% (active) | -2.84% (active) | -18.6% (active) | -50.4% (active) | -43.6% (active) | 3.19% (active) | 5.74% (active)
OCCn1cccn1 | – | 102% | 101% | 116% | 110% | 97.1% | 102% | 110%
CN(C)CCOc1ccccc1NC1=C(Cl)C(=O)C(Nc2ccccc2OCCN(C)C)=C(Cl)C1=O | – | 86.4% | -50% (active) | -53.9% (active) | -75.3% (active) | 101% | 93.6% | –
O=C(NCCCNS(=O)(=O)c1ccc(Cl)cc1)Nc1ccc(-n2cc(-c3ccncc3)c(-c3ccc(Cl)c(O)c3)n2)cc1 | – | 28.4% | 50.3% | 13.8% | 16.2% | 57.9% | 28.6% | 26.6%
